# Anthrax LF prot: anthrax lethal factor protease inhibition; 0.12% of 360,000 active; multiplex microsphere protease cleavage assay, LF; AID 588501; inhibition, % at 10 µM; further: plate controls were buffer without enzyme for full effect and enzyme alone for no effect
# Target sequence (P15917 whole entry, looked up): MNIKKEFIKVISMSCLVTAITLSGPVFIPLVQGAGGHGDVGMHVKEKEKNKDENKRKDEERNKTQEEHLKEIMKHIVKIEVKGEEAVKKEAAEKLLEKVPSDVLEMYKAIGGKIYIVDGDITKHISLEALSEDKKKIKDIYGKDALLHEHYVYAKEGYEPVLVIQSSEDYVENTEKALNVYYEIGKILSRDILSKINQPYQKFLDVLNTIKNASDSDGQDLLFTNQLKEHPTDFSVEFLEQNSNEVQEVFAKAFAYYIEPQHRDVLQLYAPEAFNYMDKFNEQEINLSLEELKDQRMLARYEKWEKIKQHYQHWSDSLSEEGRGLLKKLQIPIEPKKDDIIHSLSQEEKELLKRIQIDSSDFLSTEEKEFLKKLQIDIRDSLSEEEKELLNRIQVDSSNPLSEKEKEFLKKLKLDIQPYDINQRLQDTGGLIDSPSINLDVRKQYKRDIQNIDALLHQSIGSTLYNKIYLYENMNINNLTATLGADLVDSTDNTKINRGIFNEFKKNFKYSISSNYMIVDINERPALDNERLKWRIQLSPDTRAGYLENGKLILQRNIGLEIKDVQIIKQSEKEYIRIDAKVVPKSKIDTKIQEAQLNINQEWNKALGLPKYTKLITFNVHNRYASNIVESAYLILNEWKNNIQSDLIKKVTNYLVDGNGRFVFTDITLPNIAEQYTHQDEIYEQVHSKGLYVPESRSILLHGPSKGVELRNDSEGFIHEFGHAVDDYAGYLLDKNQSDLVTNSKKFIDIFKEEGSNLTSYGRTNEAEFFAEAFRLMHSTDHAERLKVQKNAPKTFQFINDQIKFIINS
# Bead autofluor: compound fluorescence in toxin protease inhibitor counterscreen; AID 624483; 3.1% of 360,000 active; fluorescence intensity (no concentration beside the values); compound autofluorescence counterscreen, microsphere flow cytometry; hits give high values; in the data active means fluorescence intensity above about 16000; inconclusive means no clear call, values can overlap the other calls
# BoNT-A LC inh2: blocks Botulinum neurotoxin A light chain protease; multiplex microsphere protease substrate cleavage, flow cytometry; inhibition, % at 10 µM; 0.17% of 360,000 active; AID 588499; further: plate controls were buffer without enzyme for full effect and enzyme alone for no effect
# BoNT-F LC inh: BoNT F light chain protease inhibition; Multiplex microsphere protease cleavage assay, flow cytometry; inhibition, % at 10 µM; 0.22% of 360,000 active; in the data active means inhibition above about 35%, passing the limit was not always enough; inconclusive means no clear call, values can overlap the other calls; further: plate controls were buffer without enzyme for full effect and enzyme alone for no effect
# SARS 3CLpro inh: SARS-CoV 3CLpro protease inhibition; P0C6X7; recombinant SARS-CoV 3CLpro, quenched FRET peptide cleavage; inhibition, % at 6 µM; 0.14% of 290,000 active; AID 1706; in the data active means inhibition above about 12%
# Numbers without * were called inactive; ? = inconclusive; · = no result given. Shown are actives, neighbours in structure and some others; about 3.5% of the full set was active somewhere. Unless noted, no stated cut-off is given here; in the data, active means inhibition above about 30%; inconclusive means no clear call, values can overlap the other calls; inactive means below that.
SMILES,Anthrax LF prot,Bead autofluor,BoNT-A LC inh2,BoNT-F LC inh,SARS 3CLpro inh
Cc1nc2cc(C)c(C)cc2s1,1,4430,1,3,0
CC(c1ccccc1)C1CC(=O)N(c2ccccc2)C1=O (configuration not stated),3,3154,4,0,1
CS(=O)(=O)c1ccc(C(=O)N2CCC(C(=O)O)(c3ccccc3)CC2)cc1,3,3835,0,-14,-9
CCOc1ccc(C2C(=O)N(C3CCCCC3)CC(=O)N2CC2CCCO2)cc1OC (configuration not stated),0,11195,-1,-14,-7
CC(C)(C)C(=O)Nc1nnc(CSCc2ccccc2F)s1,-2,19760*,1,1,1
Cc1ccccc1CSc1nnc(-c2ccncc2)n1C,6,3298,-1,-20,0
O=C(O)c1ccc(CN2CCOCC2)o1,-1,2431,-1,-9,2
CCOC(=O)CSc1nc2cc(C(=O)NCC3CCCO3)ccc2c(=O)n1Cc1ccco1 (configuration not stated),-4,22243*,1,2,3
CC(NC(=O)c1cccnc1)c1ccc2c(c1)OCO2 (configuration not stated),-1,16408*,?,-2,-3
COc1cc(C2N3CC4(C)CN2CC(C)(C3)C4)ccc1O (configuration not stated),1,3867,1,-1,0
O=S(=O)(c1ccc(N2CCCC2)cc1)C(F)(F)F,-1,16476*,1,1,-2
Cn1nc(-c2ccc(Cl)cc2)cc1NC(=O)CSCC(=O)O,·,·,·,·,5
CCN(CCCNC(=O)COc1cc(=O)n(CC)c2ccccc12)c1ccccc1,-3,19587*,?,-1,1
CCCCC(=O)NCCc1ccc(S(N)(=O)=O)cc1,-2,16934*,-1,-2,0
Nc1nc(C2C(=O)CCCC2=O)cs1,-2,24150*,-3,-6,-6
O=C(c1cc2nc(-c3ccccc3)cc(C(F)(F)F)n2n1)N1CCOCC1,-4,21930*,2,1,-5
CC1(c2cccs2)CC(c2cccs2)=C(C#N)C(=O)N1 (configuration not stated),-1,22806*,-2,-5,4
COC(=O)c1ccc(-c2n[nH]c(=O)c3ccccc23)cc1,-1,19671*,?,2,0
Cc1ccccc1-c1cccc([C@@H]2C[C@H]3[C@H](CON3C)CN2Cc2ccccc2)c1,-2,4168,-1,-3,·
CCOC(=O)c1c(Nc2ccccc2)sc(/C=C2\C=Nc3ccccc32)c1O,-3,17134*,8,11,0
CCNc1nc(NC(C)C)nc(NC(C)(C)C)n1,-2,4092,0,1,2
Cc1ccc(C)c(NC(=O)CCC(=O)NNC(=O)c2cccc([N+](=O)[O-])c2)c1,1,24147*,?,-4,0
COC(=O)[C@H](c1ccccc1Cl)N1CCc2sccc2C1,10,6135,-1,1,-2
COc1ccc(Cl)cc1C(=O)O/N=C(\N)c1ccccn1,33*,3904,-2,?,0
CCCNC(=S)Nc1ccc(Oc2ccccc2)cc1,-2,20489*,0,-3,6
SMILES,Anthrax LF prot,Bead autofluor,BoNT-A LC inh2,BoNT-F LC inh,SARS 3CLpro inh
O=C(CSc1ncn[nH]1)N1CCN(S(=O)(=O)c2ccc(Cl)cc2)CC1,-2,21069*,-3,-3,3
O=C(CN1CCN(c2ccccn2)CC1)N1c2ccccc2Sc2ccc(C(F)(F)F)cc21,-2,17711*,-4,-7,6
COc1ccc(-c2nc3c4ccccc4ccn3c2C=O)cc1,0,2594,0,-4,-6
O=C(Nc1ccc(-n2nncc2-c2ccco2)cc1)c1cc2ccccc2oc1=O,1,20140*,2,7,-2
Cc1ccc(S(=O)(=O)N2CCCCC2)cc1NC(=O)c1ccc(Br)o1,0,6414,1,5,·
CCN(CC)CCCN=C(C)c1c(O)n(C2CCCCC2)c(=O)[nH]c1=O,-1,16590*,0,-4,0
COc1cc(/C=C/C(=O)OCC(=O)Nc2cc(S(=O)(=O)N3CCCCC3)ccc2C)ccc1O,-6,9612,-1,4,1
COC(=O)c1ccccc1NC(=S)NC(=O)COc1ccc(C)cc1,-1,3535,0,1,1
O=C(COc1ccc(Cl)cc1)Nc1ccc2c(c1)nc1n2CCOC1,-2,6123,-1,-2,1
O=C(c1sc2ccccc2c1Cl)N(Cc1ccco1)C1CCS(=O)(=O)C1 (configuration not stated),-3,23946*,?,-4,2
O=C1NC[C@H](Cc2ccccc2)N(C[C@@H]2CCCN2C[C@H](Cc2ccccc2)N2C[C@H](Cc3ccc(O)cc3)N(CCc3ccccc3)C(=O)C2=O)C1=O,0,6505,-1,-1,·
COc1ccc(C(=O)N(CN2CCCC2=O)c2cc(C)on2)cc1OC,2,21141*,4,6,-9
C[C@H]1CN(c2ccccc2)C(=O)[C@@H]1CC(=O)Nc1ccc(Br)cc1,-5,3472,0,0,·
Cc1ccc2nc(-c3ccccn3)cc(C(=O)Nc3ccc(S(=O)(=O)N4CCOCC4)cc3)c2c1,-1,3364,0,-2,3
CSc1ccccc1NS(=O)(=O)c1ccc2c(c1)OCCO2,-1,20835*,0,-1,0
C=CCN1C(=O)CSc2ccc(C(=O)NCc3ccco3)cc21,0,10585,0,-1,-2
Cc1ccccc1-c1ccc(C(=O)NCc2ccccc2)o1,-12,3818,0,2,1
NS(=O)(=O)c1ccc(CCNC(=O)C2CCCN2C(=O)c2cccs2)cc1 (configuration not stated),4,2824,0,2,·
CCN(C(=O)CSc1nc2cc(C(=O)OC)ccc2c(=O)n1Cc1ccco1)c1cccc(C)c1,-3,16983*,-3,-7,1
Cc1ccc(NC(=O)NC2CCCCCCC2)cc1C,1,4484,1,5,0
Clc1c(-c2ccccc2)nc2ccccn12,13,2937,-2,?,2
CCOCC(O)CS(=O)Cc1ccccc1 (configuration not stated),-4,24995*,-6,-8,-7
C=CCn1c(O)c(C(CC)=Nc2ccccc2NC(=O)CC)c(=O)[nH]c1=O,-3,20357*,?,1,5
CC1CCN(C2CCN(S(=O)(=O)c3ccc(F)cc3)CC2)CC1,-3,9245,3,8,-5
CCOC(=O)c1sc2cc([N+](=O)[O-])cc(SCC(C)C)c2c1N,21,20038*,32*,18,3
O=C(CCN1C(=O)/C(=C\C=C\c2ccccc2)SC1=S)Nc1ccccc1C(=O)O,-2,4940,-2,-5,6
COc1ccc(OCCOc2ccc(/C=C3\C(=N)N4N=C(C)SC4=NC3=O)cc2)cc1,-2,6088,-4,0,·
